Source: PubChem BioAssay
Active and inactive are the calls of the source.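 The calls were made as follows: active = viability at or below 10% of carrier control in both of two separate runs; inconclusive = viability at or below 10% in only one of the two runs; inactive = the rest.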

assay: reduced viability of SK-BR-3 breast cancer cells – cell-based, 24 h, human, pilot screen (AID 572); settings: SK-BR-3 viability, CellTiter-Glo luminescence, at 10 µM, active compounds read low;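 also: compound exposure lasted between 18 and 24 h rather than exactly 24 h; 100% = carrier-treated control wells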

Structure (SMILES) | viability
Cc1nccn1CCCN1C(=O)OC2(CCCCC2)C1(C)O (configuration not stated) | 90% (inactive)
CCOC(=O)/C=C1\SCC(=O)N1Cc1nnc(-c2ccccc2Br)o1 | 107% (inactive)
Cc1ccc(S(=O)(=O)N2CCN(C(=O)c3cc(=O)[nH]c4ccccc34)CC2)c(C)c1 | 66% (inactive)
OC(CCCN1CCC(O)(c2ccc(Cl)cc2)CC1)c1ccc(F)cc1 (configuration not stated) | 89% (inactive)
CCCC(=O)n1nc(-c2ccc(OC)cc2)nc1N | 101% (inactive)
Cc1ccc(-c2nn(-c3ccccc3)cc2/C=C(\C#N)c2cccc(C#N)c2)o1 | 71% (inactive)
Fc1cccc(NCc2cn3ccccc3n2)c1 | 81% (inactive)
CCCc1nc(NCc2ccncc2)c2nnn(Cc3ccccc3F)c2n1 | 99% (inactive)
O=C1OCCC1Sc1ncnc2sccc12 (configuration not stated) | 78% (inactive)
CCOC(=O)C1=C[C@]2(CC)CCCN3CCc4c(n1c1ccccc41)[C@@H]32 | 70% (inactive)
C=CCNC(=O)c1ccc(Cl)cc1Cl | 108% (inactive)
CCCC(=O)Nc1cc(-c2nnc(OC)c3ccccc23)ccc1N1CCOCC1 | 109% (inactive)
COC(=O)C1C2C=CC3(CN(CC4CCCO4)C(=O)C13)O2 (configuration not stated) | 78% (inactive)
Cc1cc(C(C)(C)C)cc(C)c1CC1=NCCN1 | 120% (inactive)
CCCn1c(=O)c2[nH]c(C3CCCC3)nc2n(CCC)c1=O | 100% (inactive)
c1ccc(OCc2nc(-c3ccccc3)no2)cc1 | 98% (inactive)
C=CCn1c(SCC(=O)NCC2CCCO2)nc2scc(-c3ccco3)c2c1=O (configuration not stated) | 112% (inactive)
